These results are taken from PubChem BioAssay (EPA / NIEHS).

The structures appear in SMILES notation. Activity calls are given as the source filed them. Rule for the calls: active = hit-call score of the fitted dose curve at least 0.9, where 1 is the maximum; inactive = score below 0.9.

In general, AC50 refers to the midpoint of the concentration-response curve, whichever way the signal moves.

What all share (settings): mRNA level, 48 h; actives raise or lower the signal
Read-out in assay [1]: ATP-citrate lyase (ACLY), ACLY (gene 47)
Description: LTEA_HepaRG_ACLY: Life Technologies and Expression Analysis (LTEA) Assay for ATP-citrate lyase (ACLY) using HepaRG (AID 2283466). An outline of the steps: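 Differentiated human HepaRG cells in serum-free induction medium exposed 48 h, in duplicate, to eight half-log concentrations from 100 uM top in 0.5% DMSO; ACLY mRNA measured by qRT-PCR, normalized to ACTB, GAPDH, POLR2A, fitted bidirectionally versus DMSO.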

Read-out in assay [2]: Peroxisomal acyl-coenzyme A oxidase 1 (ACOX1) gene, ACOX1 (gene 51)
Kind of assay: LTEA_HepaRG_ACOX1: Life Technologies and Expression Analysis (LTEA) Assay for Peroxisomal acyl-coenzyme A oxidase 1 (ACOX1) gene using HepaRG (AID 2283467). Summed up: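 Differentiated human HepaRG cells were exposed in duplicate for 48 h in serum-free induction medium to eight half-log concentrations up to 100 uM in 0.5% DMSO. ACOX1 mRNA was then quantified by TaqMan qRT-PCR, normalized to ACTB, GAPDH and POLR2A.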

Read-out in assay [3]: Alkaline Phosphatase, Placental (ALPP) gene, ALPP (gene 250)
Kind of assay: LTEA_HepaRG_ALPP: Life Technologies and Expression Analysis (LTEA) Assay for Alkaline Phosphatase, Placental (ALPP) gene using HepaRG (AID 2283468). An outline of the steps:
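Expression of ALPP was quantified by qRT-PCR against three housekeeping genes in human HepaRG cultures treated for 48 h with an eight-point concentration series up to 100 uM. Activity in either direction was fitted relative to 0.5% DMSO.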

Read-out in assay [4]: Bcl-2 (BAD) gene, BAD (gene 572)
Kind of assay: LTEA_HepaRG_BAD: Life Technologies and Expression Analysis (LTEA) Assay for Bcl-2 (BAD) gene using HepaRG (AID 2283469). An outline of the steps:
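Differentiated human HepaRG cells in serum-free induction medium were exposed in duplicate for 48 h to eight concentrations (top 100 uM, half-log steps, 0.5% DMSO). BAD mRNA was quantified by qRT-PCR normalised to ACTB, GAPDH and POLR2A, with bidirectional fitting versus DMSO.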

Read-out in assay [5]: Bcl-2 (BAX) gene, BAX (gene 581)
Kind of assay: LTEA_HepaRG_BAX: Life Technologies and Expression Analysis (LTEA) Assay for Bcl-2 (BAX) gene using HepaRG (AID 2283470). An outline of the steps:
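HepaRG (human liver), 48 h exposure, duplicate wells. 8-pt curve, half-log from 100 uM, 0.5% DMSO. BAX transcript by TaqMan qRT-PCR; ACTB/GAPDH/POLR2A normalization; gain or loss vs DMSO baseline.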

Read-out in assay [6]: adenosine kinase (ADK) gene, ADK (gene 132)
Description: LTEA_HepaRG_ADK: Life Technologies and Expression Analysis (LTEA) Assay for adenosine kinase (ADK) gene using HepaRG (AID 2283471). Summed up: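 Differentiated HepaRG cells dosed 48 h in serum-free induction medium, 0.5% DMSO vehicle, eight half-log concentrations from 100 uM, in duplicate. ADK mRNA by TaqMan qRT-PCR normalised to ACTB, GAPDH, POLR2A; bidirectional fit versus DMSO.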

Read-out in assay [7]: Alpha-fetoprotein (AFP) gene, AFP (gene 174)
Description: LTEA_HepaRG_AFP: Life Technologies and Expression Analysis (LTEA) Assay for Alpha-fetoprotein (AFP) gene using HepaRG (AID 2283472). An outline of the steps:
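HepaRG, single lot; 48 h post-plating -> serum-free induction medium; cpd 8-pt, 100 uM top, half-log, 0.5% DMSO, duplicate, 48 h. RNA -> qRT-PCR AFP, norm ACTB/GAPDH/POLR2A. Bidirectional fit vs DMSO.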

Read-out in assay [8]: BCL2L11 (gene 10018)
Kind of assay: LTEA_HepaRG_BCL2L11: Life Technologies and Expression Analysis (LTEA) Assay for Bcl-2 (BCL2L11) gene using HepaRG (AID 2283473). An outline of the steps: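 Cells were plated, cultured 48 h, switched to serum-free induction medium, then dosed in duplicate for 48 h at eight half-log concentrations up to 100 uM. Lysates underwent RNA isolation and TaqMan qRT-PCR; gain or loss versus DMSO was fitted.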

Read-out in assay [9]: Apolipoprotein A-V (APOA5) gene, APOA5 (gene 116519)
Kind of assay: LTEA_HepaRG_APOA5: Life Technologies and Expression Analysis (LTEA) Assay for Apolipoprotein A-V (APOA5) gene using HepaRG (AID 2283474). Summed up: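 Human liver HepaRG cells are treated 48 h with test chemicals (100 uM top, half-log dilutions, 0.5% DMSO). APOA5 mRNA induction or loss is measured by qRT-PCR relative to vehicle.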

Read-out in assay [10]: Apoptosis regulator Bcl-2 (Homo sapiens) (UniProt P10415)
Kind of assay: LTEA_HepaRG_BCL2: Life Technologies and Expression Analysis (LTEA) Assay for Bcl-2 gene using HepaRG (AID 2283475). An outline of the steps: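 HepaRG, plated 48 h then switched to serum-free induction medium; dosed 48 h, 8 conc. (max 100 uM, half-log steps), duplicate, 0.5% DMSO. Lysis in RLT, RNA isolated, TaqMan qRT-PCR for BCL2; ACTB/GAPDH/POLR2A normalisation; bidirectional fit vs DMSO.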

Read-out in assay [11]: Bcl-2 (BID) gene, BID (gene 637)
Kind of assay: LTEA_HepaRG_BID: Life Technologies and Expression Analysis (LTEA) Assay for Bcl-2 (BID) gene using HepaRG (AID 2283476). An outline of the steps:
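Transcript levels of BID, measured by qRT-PCR and normalized to three housekeeping genes, were fitted bidirectionally against DMSO controls. Cells were HepaRG, dosed 48 h at up to 100 uM.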

Read-out in assay [12]: Caspase-3 (Homo sapiens) (UniProt P42574)
Description: LTEA_HepaRG_CASP3: Life Technologies and Expression Analysis (LTEA) Assay for cysteine-aspartic acid protease (CASP3) using HepaRG (AID 2283477). An outline of the steps: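 In HepaRG liver cells dosed for 48 h at up to 100 uM (eight-point, duplicate), CASP3 expression changes are scored by qRT-PCR. Activity is fitted in both directions with 0.5% DMSO as baseline.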

Read-out in assay [13]: Cytochrome P450 (CYP24A1), CYP24A1 (gene 1591)
Kind of assay: LTEA_HepaRG_CYP24A1: Life Technologies and Expression Analysis (LTEA) Assay for Cytochrome P450 (CYP24A1) using HepaRG (AID 2283478). Summed up:
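Human liver HepaRG cultures receive each chemical for 48 h across an eight-point half-log series topping at 100 uM in 0.5% DMSO. Induction or suppression of CYP24A1 mRNA is scored relative to vehicle after housekeeping-gene normalization.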

Read-out in assay [14]: Cytochrome P450 (CYP1A2), CYP1A2 (gene 1544)
Kind of assay: LTEA_HepaRG_CYP1A2: Life Technologies and Expression Analysis (LTEA) Assay for Cytochrome P450 (CYP1A2) using HepaRG (AID 2283479). An outline of the steps: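 Assesses CYP1A2 mRNA in human HepaRG liver cells after 48 h chemical exposure at up to 100 uM. Values come from qRT-PCR with bidirectional curve fitting relative to DMSO.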

Read-out in assay [15]: cysteine-aspartic acid protease (CASP8), CASP8 (gene 841)
Kind of assay: LTEA_HepaRG_CASP8: Life Technologies and Expression Analysis (LTEA) Assay for cysteine-aspartic acid protease (CASP8) using HepaRG (AID 2283480). An outline of the steps:
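Differentiated human HepaRG cells, plated 48 h then switched to serum-free induction medium, were exposed in duplicate for 48 h to 8 half-log concentrations up to 100 uM in 0.5% DMSO. CASP8 mRNA was quantified by qRT-PCR, normalized to ACTB/GAPDH/POLR2A.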

Read-out in assay [16]: Cytochrome P450 (CYP2B6), CYP2B6 (gene 1555)
Description: LTEA_HepaRG_CYP2B6: Life Technologies and Expression Analysis (LTEA) Assay for Cytochrome P450 (CYP2B6) using HepaRG (AID 2283481). Summed up: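 Using 48 h treatment of HepaRG cells in serum-free induction medium, concentrations spanned half-log steps from 100 uM in 0.5% DMSO vehicle. CYP2B6 mRNA induction or loss is scored by qRT-PCR against DMSO.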

Read-out in assay [17]: Cytochrome P450 2C19 (Homo sapiens) (UniProt P33261)
Description: LTEA_HepaRG_CYP2C19: Life Technologies and Expression Analysis (LTEA) Assay for CYP2C19 using HepaRG (AID 2283482). Summed up: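 Human HepaRG liver cells received test chemicals for 48 h (highest 100 uM, half-log dilutions in 0.5% DMSO). CYP2C19 mRNA induction or loss is read by multiplexed qRT-PCR and fitted in both directions versus vehicle.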

Read-out in assay [18]: CYP2C8 (gene 1558)
Description: LTEA_HepaRG_CYP2C8: Life Technologies and Expression Analysis (LTEA) Assay for CYP2C8 using HepaRG (AID 2283483). Summed up: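 Differentiated human HepaRG cells were exposed for 48 h in serum-free induction medium to eight half-log concentrations up to 100 uM in 0.5% DMSO, in duplicate. CYP2C8 mRNA was measured by TaqMan qRT-PCR, normalized to ACTB, GAPDH and POLR2A, and fitted bidirectionally against DMSO.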

Read-out in assay [19]: CYP2E1 (gene 1571)
Kind of assay: LTEA_HepaRG_CYP2E1: Life Technologies and Expression Analysis (LTEA) Assay for CYP2E1 using HepaRG (AID 2283485). Summed up:
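Human liver line HepaRG, plated 48 h, then serum-free induction medium + chemical x 48 h; 8-pt CRC from 100 uM, half-log, 0.5% DMSO, n=2. Readout: CYP2E1 mRNA qRT-PCR vs ACTB/GAPDH/POLR2A; bidirectional fit vs DMSO.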

Chain of Apoptosis regulator Bcl-2 (Homo sapiens) (P10415 whole entry, looked up): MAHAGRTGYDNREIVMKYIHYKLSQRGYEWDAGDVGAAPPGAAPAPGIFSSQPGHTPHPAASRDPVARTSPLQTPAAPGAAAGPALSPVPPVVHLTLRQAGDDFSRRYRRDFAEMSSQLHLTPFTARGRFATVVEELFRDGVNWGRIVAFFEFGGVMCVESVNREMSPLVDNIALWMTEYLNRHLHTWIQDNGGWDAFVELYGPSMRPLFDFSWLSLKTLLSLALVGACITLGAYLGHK
Chain of Caspase-3 (Homo sapiens) (P42574 whole entry, looked up): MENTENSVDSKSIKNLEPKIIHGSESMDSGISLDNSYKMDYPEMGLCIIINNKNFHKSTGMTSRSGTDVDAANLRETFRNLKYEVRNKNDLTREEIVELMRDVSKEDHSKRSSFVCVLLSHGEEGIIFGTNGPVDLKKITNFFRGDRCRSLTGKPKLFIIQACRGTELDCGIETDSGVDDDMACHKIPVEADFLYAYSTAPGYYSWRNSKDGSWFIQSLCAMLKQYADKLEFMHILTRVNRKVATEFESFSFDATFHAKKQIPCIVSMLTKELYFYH
Chain of Cytochrome P450 2C19 (Homo sapiens) (P33261 whole entry, looked up): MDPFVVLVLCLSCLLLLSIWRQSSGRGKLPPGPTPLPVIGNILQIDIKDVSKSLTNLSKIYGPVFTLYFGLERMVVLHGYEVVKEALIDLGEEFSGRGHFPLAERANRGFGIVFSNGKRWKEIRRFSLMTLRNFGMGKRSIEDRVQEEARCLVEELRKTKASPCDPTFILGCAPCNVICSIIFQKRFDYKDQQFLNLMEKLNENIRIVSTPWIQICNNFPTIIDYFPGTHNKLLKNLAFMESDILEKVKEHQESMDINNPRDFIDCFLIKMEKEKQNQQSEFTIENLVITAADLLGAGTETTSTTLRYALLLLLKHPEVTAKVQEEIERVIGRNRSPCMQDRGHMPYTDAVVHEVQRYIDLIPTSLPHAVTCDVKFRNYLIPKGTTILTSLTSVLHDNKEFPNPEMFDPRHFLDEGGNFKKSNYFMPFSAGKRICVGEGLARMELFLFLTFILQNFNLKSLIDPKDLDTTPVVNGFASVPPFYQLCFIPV

With `Oc1c(Cl)c(Cl)c(Cl)c(Cl)c1Cl`, the AC50 in assay [1] is 1.61 µM (active); in [2] it was 3.29 µM (active); in [3] it was 5.48 µM (active); in assay [6] it was 6.68 µM (active); in assay [7], 3.19 µM (active); in [8] it was 6.24 µM (active). In addition, the AC50 in [9] is 3.95 µM (active); in assay [11], 4.97 µM (active); in [12], 6.5 µM (active); in assay [14], 3.83 µM (active); in assay [15] it was 6.64 µM (active); in assay [16], 3.43 µM (active). The AC50 in [17] was 4.27 µM (active); in [18], 4.44 µM (active); in assay [19], 1.94 µM (active). The compound was classed as inactive in assay [4], in assay [5], in [10] and in assay [13].

As for `ClC1=C(Cl)[C@]2(Cl)[C@@H]3[C@@H](Cl)[C@H]4O[C@H]4[C@@H]3C1(Cl)C2(Cl)Cl`, the AC50 in assay [1] was 75 µM (active); in assay [7] it was 21.9 µM (active); in assay [16], 0.526 µM (active); in assay [17] it was 1.21 µM (active); in assay [19], 25.5 µM (active). For the same compound, the result in assay [2], in [3], in [4], in assay [5], in assay [6] and in assay [8] was inactive. The outcome in [9], in [10], in [11], in assay [12], in assay [13] and in assay [14] was inactive. The result in assay [15] and in assay [18] was inactive.

In the case of `C1CC2OC2CC1C1CO1` (configuration not stated), the result in assay [1], in [2], in [3], in assay [4], in assay [5] and in [6] was inactive. Moreover, the compound was classed as inactive in assay [7], in [8], in assay [9], in [10], in [11] and in [12]. Also, the compound was classed as inactive in assay [13], in assay [14], in [15], in assay [17], in [18] and in assay [19]. Also, the AC50 in assay [16] was 7.5 µM (active).
